According to PubChem BioAssay AID1987 (The Scripps Research Institute Molecular Screening Center, 2009):
Among all 320,000 compounds or so, about 560 (0.17%) were called active. This is one part of a sample in which actives are shown more often than they occur.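 The calls were made as follows: active = inhibition above the campaign's mean inhibition across all tested compounds plus 3 SD (cut at about 9.5% in these data); inactive = the rest.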

Each molecule was assayed against Serine/threonine-protein phosphatase 5 (Homo sapiens) (UniProt P53041) (assay: inhibition of human PP5 catalytic activity – biochemical, fluorescence, primary screen (AID 1987;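 also: 0% = DMSO only and 100% = 100 µM cantharidin control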)). Conditions: purified PP5c, OMFP substrate fluorescence; at 6.7 µM; hits give high values.
Serine/threonine-protein phosphatase 5 (Homo sapiens), sequence (P53041 whole entry, looked up): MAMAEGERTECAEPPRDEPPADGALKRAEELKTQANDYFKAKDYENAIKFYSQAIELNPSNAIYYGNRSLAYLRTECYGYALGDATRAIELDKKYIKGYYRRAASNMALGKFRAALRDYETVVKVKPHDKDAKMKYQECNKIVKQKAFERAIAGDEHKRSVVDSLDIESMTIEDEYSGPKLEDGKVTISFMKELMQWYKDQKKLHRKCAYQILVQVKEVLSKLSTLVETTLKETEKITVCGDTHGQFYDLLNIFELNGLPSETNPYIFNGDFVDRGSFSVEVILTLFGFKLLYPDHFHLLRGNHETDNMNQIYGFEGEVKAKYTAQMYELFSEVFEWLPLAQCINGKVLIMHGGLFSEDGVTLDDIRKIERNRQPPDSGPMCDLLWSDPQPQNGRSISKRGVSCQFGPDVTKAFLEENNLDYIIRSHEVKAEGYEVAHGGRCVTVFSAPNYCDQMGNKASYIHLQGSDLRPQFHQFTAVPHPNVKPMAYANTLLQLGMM
With `O=[N+]([O-])c1cc([N+](=O)[O-])c2cccnc2c1O` the inhibition was 2% (inactive). With `CCOC(=O)c1cnc(COc2ccccc2Cl)[nH]c1=O` the inhibition was -1.14% (inactive). For `CCOC(=O)c1sc(N(Cc2ccccc2)C(=O)CN2C(=O)CN(C)C2=O)nc1C`, the inhibition was -1.26% (inactive). In the case of `CC(C)c1ccc(/C=C/C(=O)NCCCN2CCOCC2)cc1`, the inhibition is reported as 0.61% (inactive). For `O=C(O)CCc1nc2cc(Cl)ccc2n(Cc2ccccc2)c1=O`, the inhibition was -2.07% (inactive). For `O=[N+]([O-])c1cccc2ncccc12`, the inhibition was 10.4% (active). `Cc1cccc(NC(=O)c2cccc(C(=O)Nc3cccc(C)c3C)n2)c1C` was tested, and the inhibition was -0.92% (inactive). `COc1ccc(-n2nnnc2SCc2nc(N)nc(N3CCOCC3)n2)cc1` was tested, and the inhibition was 0.58% (inactive). `N#Cc1ccc(CN2CCN(CC(=O)Nc3ccccc3C(=O)NC3CC3)CC2)cc1` was tested, and the inhibition was -0.41% (inactive). `O=C(NN1C(=O)C2C3C=CC(O3)C2C1=O)c1ccncc1` (centres undefined) was tested, and the inhibition was -0.72% (inactive). With `N#Cc1c(-c2ccccc2)c(-c2ccccc2)n[nH]c1=O` the inhibition was -1.11% (inactive). With `COc1ccc(S(=O)(=O)N2CCOCC2)cc1NC(=O)CC1CC2CCC1C2` (centres undefined) the inhibition was -2.65% (inactive). For `O=C(Nc1ccccc1)C1CC(=O)n2c(nc3ccccc32)N1` (centres undefined), the inhibition was -0.67% (inactive). With `NCCCC[C@@H]1NC(=O)[C@H](CCC(=O)O)NC(=O)c2cc([N+](=O)[O-])cc(I)c2NCC[C@@H](C(N)=O)NC1=O` the inhibition was 4.27% (inactive). For `CN(CC(=O)NCc1ccc(Cl)cc1)S(=O)(=O)c1cccs1`, the inhibition was 3.27% (inactive). `COCCCNC(=O)C1CC(=O)N(CCc2ccc(F)cc2)C1` (centres undefined) was tested, and the inhibition was -1.89% (inactive). For `CN(C)c1ccc(C(CC(=O)O)C(=O)O)cc1` (centres undefined), the inhibition was 0.86% (inactive). In the case of `COc1cccc(OC)c1CN(C)C(=O)c1cnccc1C(F)(F)F`, the inhibition is reported as 0.42% (inactive). In the case of `Cn1c(Cc2cccc3ccccc23)nnc1SCC(=O)N1CCN(c2cccc(Cl)c2)CC1`, the inhibition is reported as 3.02% (inactive). In the case of `CCN1C(=O)[C@H]2[C@@H](c3ccc(SC4CCCCC4)c(OC)c3)N[C@@](Cc3ccccc3)(C(=O)OC)[C@H]2C1=O`, the inhibition is reported as 2.69% (inactive). With `CN1CCN(C(=O)Cn2c(C(F)(F)F)nc3ccccc32)CC1` the inhibition was 0.08% (inactive). With `CC(C)OC(=O)c1cc(NC(=O)C2C3CCC(O3)C2C(=O)O)cc(C(=O)OC(C)C)c1` (centres undefined) the inhibition was 55.6% (active). `CCNc1nc(NC(C)C)nc(N2CC(=O)N(CC(=O)OCC)C2=N)n1` was tested, and the inhibition was -0.1% (inactive). With `CCCCN(C(=O)c1ccc(OC(F)(F)F)cc1)c1c(N)n(CCC)c(=O)[nH]c1=O` the inhibition was 2.07% (inactive). With `CC(C)(C)n1nc2c(c1NC(=O)c1ccc(S(=O)(=O)N3CCCC3)cc1)CS(=O)C2` (centres undefined) the inhibition was -2.2% (inactive). With `Cc1ccc(N2CC(C(=O)N3CCC4(CC3)CC(=O)c3ccccc3O4)CC2=O)cc1C` (centres undefined) the inhibition was -1.86% (inactive). In the case of `COc1cc(C(F)(F)F)c(C(=O)N(C)c2ccc(Cl)cc2)cn1`, the inhibition is reported as 11.3% (active). `O=C(Cc1ccccc1Cl)N1CCOCC1` was tested, and the inhibition was -1.76% (inactive). `Cc1cccc(N(C(=O)c2csnn2)C(C(=O)NCc2ccccc2)c2ccncc2)c1` (centres undefined) was tested, and the inhibition was 1.82% (inactive). With `CC(=O)N1CCOc2ccc(S(=O)(=O)N3CCC(C(=O)Nc4ccccc4F)CC3)cc21` the inhibition was -2.25% (inactive). `O=S1(=O)CC/C(=N\Nc2ccc(F)cc2)c2ccsc21` was tested, and the inhibition was 1.6% (inactive). For `CCc1nnc(NC(=O)c2cc(S(=O)(=O)N3CCCCC3)ccc2C)s1`, the inhibition was 3.35% (inactive). For `CC(C)c1cc(CN2CCOCC2)cc(C(C)C)c1O`, the inhibition was 1.58% (inactive). `COc1ccc(Cl)cc1C(=O)Nc1ccc(N(C)C(C)=O)cc1` was tested, and the inhibition was 0.43% (inactive). `Cn1cnnc1Sc1ccc(S(C)(=O)=O)cc1[N+](=O)[O-]` was tested, and the inhibition was -0.46% (inactive). With `Nc1nc(Sc2ncccc2[N+](=O)[O-])n[nH]1` the inhibition was 1.94% (inactive). In the case of `CC1(C)CC(=O)C=C(NCCCN2CCCC2=O)C1`, the inhibition is reported as -3.07% (inactive). `Cc1nnc(SCc2cc(=O)[nH]c(N3CCN(Cc4ccccc4)CC3)n2)s1` was tested, and the inhibition was 1.51% (inactive). For `C=C(C)CNc1cc(S(=O)(=O)N2CCOCC2)ccc1Oc1ccccc1`, the inhibition was 4.3% (inactive).
